Calls of active or inactive are those of the source. The calls were made as follows: active = hit-call score of the fitted dose curve at least 0.9, where 1 is the maximum; inactive = score below 0.9.

The nature of the test: ATG_SREBP_CIS: Attagene CIS-FACTORIAL HepG2 Assay for human Sterol Regulatory Element Binding (SREBP) (AID 2282962). To be noted: HepG2 Attagene cis-factorial SREBP reporter, mRNA; actives raise or lower the signal. The protocol:
ATG_CIS is a cell-based, multiplexed-readout assay that uses HepG2, a human liver cell line, with measurements taken at 24 hours after chemical dosing in a 24-well plate.ATG_SREBP_CIS is one of 52 assay component(s) measured or calculated from the ATG_CIS assay. It is designed to make measurements of mRNA induction, a form of inducible reporter, as detected with fluorescence intensity signals by Reverse transcription polymerase chain reaction (RT-PCR) and Capillary electrophoresis technology.Data from the assay component ATG_SREBP_CIS was analyzed into 1 assay endpoint. This assay endpoint, ATG_SREBP_CIS, was analyzed with bidirectional fitting relative to DMSO as the negative control and baseline of activity. Using a type of inducible reporter, measures of mRNA for gain or loss-of-signal activity can be used to understand the reporter gene at the transcription factor-level as they relate to the gene SREBF1. Furthermore, this assay endpoint can be referred to as a primary readout, because this assay has produced multiple assay endpoints where this one serves a reporter gene function. To generalize the intended target to other relatable targets, this assay endpoint is annotated to the dna binding intended target family, where the subfamily is basic helix-loop-helix leucine zipper.
Human liver HepG2 cells are transiently transfected with multiple reporter transcription units (MRTUs) in 6-well plates using FuGene 6 reagent (Roche; 3 ml FuGene/1 mg DNA). The MRTU constructs are regulated by a cis-regulating element (promoter). […] A major difference between the CIS and TRANS system is that in CIS activities of endogenous TFs are measured, whereas the TRANS assay evaluates changes in activities of exogenous, chimeric NR-Gal4 proteins. […] At the end of 24 hour incubation, total RNA was isolated using TriZol reagent (Invitrogen). The isolated RNA is then reverse-transcribed using oligo(dT) primer and Mo-MLV reverse transcriptase (Invitrogen) with DNAse I (Ambion) treatment for 30 min. The one-tenth of the produced cDNA was amplified by PCR using Taq DNA polymerase (Invitrogen) and two reporter sequence-specific primers. The PCR products were fluorescently labeled by primer extension with 6-arboxyfluorescein (6-FAM) 5'-labeled reporter sequence-specific primer (2 min at 95 C, 20 s at 68 C and 10 min at 72 C) and these products were digested with 5U of HpaI (New England Biolabs) for 2h at 37 C. The fragments were purified using Qiaquick PCR columns (Qiagen), analyzed on an ABI 3130xL genetic analyzer (Applied Biosystems) with peak positions identified by using a set of X-rhodamine (ROX)-labeled MapMarker1000 molecular weight standards (BioVentures). The raw capillary electrophoresis data was processed using Attagraph software (Attagene).
`COc1cccc(OC)c1`: the call was inactive.
Turning to `CCCCO`, the result was inactive.
Turning to `CC1(C)[C@@H]2CC[C@@]1(C)[C@H](O)C2`, the call was inactive.
Regarding `CC(=O)O[C@H](CC(=O)[O-])C[N+](C)(C)C`, the compound was called inactive.
For the compound `CCCCNC(=O)NS(=O)(=O)c1ccc(C)cc1`, the result was inactive.
In the case of `O=Cc1ccc(F)cc1`, the call was inactive.
Take `COc1cc(C=O)ccc1OC(=O)C(C)C`: the call was inactive.
The same measure, in the same setting: next, `CCCCCCCCCC=O`: “inactive”.
For the compound `C#C[C@]1(O)CC[C@H]2[C@@H]3CCC4=Cc5oncc5C[C@]4(C)[C@H]3CC[C@@]21C`, the half-maximal activity concentration (AC50) – broadly, the midpoint of the concentration-response curve, whichever way the signal moves – is 14.8 µM (active).
For `CCCCCCCCCCCCN`, the AC50 is 18.1 µM (active).
For `CC(O)C(C)O` (stereo not given), the call was inactive.
On to `CC(C)OP(=O)(CP(=O)(OC(C)C)OC(C)C)OC(C)C`, for which the result was inactive.
As for `Clc1cccc(Cl)n1`, the compound was classed as inactive.
With `N#Cc1ccc(CC(=NNC(=O)Nc2ccc(OC(F)(F)F)cc2)c2cccc(C(F)(F)F)c2)cc1`, the compound was classed as inactive.
Take `CNC[C@H](O)c1cccc(O)c1`: the compound was called inactive.
Take `C=CCOC(=O)CCC1CCCCC1`: the call was inactive.
Turning to `O=C1CCCCCCCCCCCCCCO1`, the outcome was inactive.
In the case of `COc1cc2ncnc(Nc3cccc(Cl)c3)c2cc1OC`, the outcome was inactive.
On to `O=[N+]([O-])c1ccc(Nc2ccc(Nc3ccccc3)c(S(=O)(=O)O)c2)c([N+](=O)[O-])c1`, for which the compound was classed as inactive.
Consider `Nc1ccc(S(=O)(=O)O)c(N)c1`, for which the compound was classed as inactive.
For `CC1CC(OC(=O)c2ccccc2O)CC(C)(C)C1` (stereo not given), the outcome was inactive.
Consider `CNCCCC12CCC(c3ccccc31)c1ccccc12`, for which the compound was called inactive.
As to `CN(C)C(=N)N=C(N)N`, the outcome was inactive.
Still for that read-out and setting: with `C=C(C)C1CCC(C)CC1O` (stereo not given) the entry was “inactive”.
Take `Cc1c(N(C)C)c(=O)n(-c2ccccc2)n1C`: the call was inactive.
In the case of `CCCCCCCCCCN`, the compound was called inactive.
As for `CNCCO`, the result was inactive.
Turning to `NCCNCCN`, the compound was called inactive.
As to `Cc1ccc2ccccc2n1`, the result was inactive.
As for `c1ccc(CCCc2ccccn2)cc1`, the call was inactive.
As for `C=C(C)C(=O)O`, the result was inactive.
On to `Cc1c(Cl)c(=O)oc2cc(O)ccc12`, for which the AC50 is 120 µM (active).
In the case of `CCCCC/C=C/C=C/C=O`, the compound was classed as inactive.
Take `O=C1CCc2ccccc2O1`: the call was inactive.
For the compound `C=O`, the compound was called inactive.
Still for that read-out and setting: with `CCN(CC)c1ccc(C(=C2C=CC(=[N+](CC)CC)C=C2)c2ccc(S(=O)(=O)O)cc2S(=O)(=O)[O-])cc1` the entry was “inactive”; with `O=C1CCCCCCCCCCOCCCCO1`, “inactive”.
In the case of `Clc1nc(C(Cl)(Cl)Cl)c(Cl)c(Cl)c1Cl`, the AC50 was 52.5 µM (active).
On to `Cc1cccc(C)c1C`, for which the outcome was inactive.
In the case of `CC(C)(COC(=O)c1ccccc1)COC(=O)c1ccccc1`, the compound was classed as inactive.

The values are drawn from PubChem BioAssay (EPA / NIEHS).
